Results reported in the OligoGym collection.
Note: reference of the scale not given here.

The sequences below were run against WFIKKN1 (assay: pooled miR-30 sensor sort-seq; sequence = guide strand). Conditions: shRNA.
TGATGCAGCACTTCTCAGCAGC gave a sensor-assay potency score (higher = more potent) of -0.485.
With TCATCCTTGAGCACGTCCTCGA the sensor-assay potency score (higher = more potent) was -0.412.
Sequence TCTCTCGCTGGTGACTCTGCTT has a sensor-assay potency score (higher = more potent) of -0.761.
In the case of TTGACGCGCTTCTCGCTGGCGG, the sensor-assay potency score (higher = more potent) is reported as -0.83.
With TTGCCATACATCTGATCAGGGC the sensor-assay potency score (higher = more potent) was -0.931.
Sequence TCGGCGTCCATATAGCAGCGGT has a sensor-assay potency score (higher = more potent) of -1.4.
TCGCTGGTGACTCTGCTTCTCC showed a sensor-assay potency score (higher = more potent) of -1.48.

What follows are sequences tested against WIZ in the same assay as above. Conditions: shRNA.
In the case of TCTTCTTGAGGATCTCTCGCAG, the sensor-assay potency score (higher = more potent) is reported as -0.0721.
Sequence TTCTGCTGTAGGTCATTGGTGT has a sensor-assay potency score (higher = more potent) of -0.0622.
With TTCAAATTTGTTGATGTTCTGC the sensor-assay potency score (higher = more potent) was 0.0401.
Sequence TTTGTTGATGTTCTGCCGCTGG has a sensor-assay potency score (higher = more potent) of -0.379.
TTCTCGAAGAACTCGCCGCAGA gave a sensor-assay potency score (higher = more potent) of -0.9.
TTGAGGATCTCTCGCAGTGTGT gave a sensor-assay potency score (higher = more potent) of -1.29.
With TTCTTCTTGAGGATCTCTCGCA the sensor-assay potency score (higher = more potent) was -0.31.
In the case of TATTTGTTCAGGCTTCAGCTTC, the sensor-assay potency score (higher = more potent) is reported as -1.07.
For TTGGCCTTGACCTCTGCTGGGA, the sensor-assay potency score (higher = more potent) was -0.479.
TTGACAAGTGATGTCTGGGGGG was tested, and the sensor-assay potency score (higher = more potent) was -0.32.
AATTCCACCTCACAGAACCTGC showed a sensor-assay potency score (higher = more potent) of -1.06.
Work on TTTGGAGAAGTTCATCTCCAGG yielded a sensor-assay potency score (higher = more potent) of -1.49.
